In ChEMBL document CHEMBL4513148, “CO-ADD screening of Stellenbosch University (South Africa) compounds” one finds Inhibition data, which are given here for 18 compounds.

SMILES strings stand for the structures. Potency and affinity values are given separately.

The test system of assay [1] is Staphylococcus aureus. To be noted: Concentration 32 ug.mL-1; ASSAY_TEST Inhibition of Bacterial Growth; detection method Absorption (OD600); MEDIA CAMHB; plate type 384well; NBS; CORNING #3640; time 18 hr.
The subject of assay [2] is Escherichia coli. To be noted: Concentration 32 ug.mL-1; ASSAY_TEST Inhibition of Bacterial Growth; detection method Absorption (OD600); MEDIA CAMHB; plate type 384well; NBS; CORNING #3640; time 18 hr.

For the compound `C#CCNC(=O)[C@H](O)C(C)(C)CO`, the Inhibition in assay [1] came to 0.74%; in assay [2], 3.62%.
Consider `CC(C)(CO)[C@@H](O)C(=O)NCCC(=O)NNCc1ccccc1`, for which the Inhibition in assay [1] is 15.8%; in assay [2], -5.42%.
Consider `CCCCCCCNC(=O)CCNC(=O)C(O)C(C)(C)C` (stereo unspecified), for which the Inhibition in assay [1] was 18.01%; in assay [2] it was -4.21%.
The matching figures for `CC(C)(CO)[C@H](O)C(=O)NCCC(=O)OCc1cn(C[C@H]2O[C@@H](n3ccc(N)nc3=O)[C@H](O)[C@@H]2O)nn1`: 8.97% and -9.8%.
Take `CCCCCCCNS(=O)(=O)CCNC(=O)[C@H](O)C(C)(C)CO`: the Inhibition in assay [1] is on record as 15.67%; in assay [2], -4.61%.
Consider `CC(C)(CO)C(O)C(=O)NCCCOP(=O)(O)OCC1OC(n2ccc(N)nc2=O)C(O)C1O` (stereo unspecified), for which the Inhibition is reported as -4.3% in assay [1] and -11.28% in assay [2].
In the same order, the values of `CC(C)(CO)[C@H](O)C(=O)NCCC(=O)NCc1cn(C[C@H]2O[C@@H](n3ccc(N)nc3=O)[C@H](O)[C@@H]2O)nn1` are 2.11% and -13.27%.
In the case of `CCCCCCCNC(=S)CCNC(=O)[C@H](O)C(C)(C)CO`, the Inhibition in assay [1] is reported as 14.7%; in assay [2], -4.19%.
In the same order, the values of `CC(C)(C)C(O)C(=O)NCCC(=O)NCCc1ccccc1` (stereo unspecified) are 10.92% and -6.19%.
As to `CC(C)(CO)[C@@H](O)C(=O)NCCC(=S)NCCc1ccccc1`, the Inhibition in assay [1] is recorded as 10.96%; in assay [2] it was -8.24%.
Take `CC(C)(CO)[C@@H](O)C(=O)N/C=C/C(=O)NCCc1ccccc1`: the Inhibition in assay [1] is reported as 31.24%; in assay [2] it was -5.06%.
As for `CCCCCCNNC(=O)CCNC(=O)[C@H](O)C(C)(C)CO`, the Inhibition is recorded as 13.79% in assay [1] and -4.33% in assay [2].
Regarding `CC(C)(COP(=O)(O)O)[C@@H](O)C(=O)NCCC(=O)NCCc1ccccc1`, the figures for the Inhibition in assay [1] and in assay [2] were 15.25% and -8.26%, respectively.
Regarding `CC(C)(CO)[C@H](O)C(=O)NCc1cn(C[C@H]2O[C@@H](n3ccc(N)nc3=O)[C@H](O)[C@@H]2O)nn1`, the Inhibition is recorded as 13.05% in assay [1] and -11.94% in assay [2].
In the same order, the values of `CC(C)(CN)C(O)C(=O)NCCC(=O)NCCc1ccccc1` (stereo unspecified) are 10.68% and -6.66%.
In the same order, the values of `CC(CC(=O)NCCc1ccccc1)NC(=O)[C@H](O)C(C)(C)CO` (stereo partly specified) are 13.65% and -6.39%.
In the case of `CC(C)(CO)[C@H](O)C(=O)NCCc1cn(C[C@H]2O[C@@H](n3ccc(N)nc3=O)[C@H](O)[C@@H]2O)nn1`, the Inhibition is recorded as -0.66% in assay [1] and -7.3% in assay [2].
The matching figures for `CC(C)(CO)[C@H](O)C(=O)NCCCc1cn(C[C@H]2O[C@@H](n3ccc(N)nc3=O)[C@H](O)[C@@H]2O)nn1`: 12.15% and -9.07%.

As usually defined, the Inhibition is the relative decrease from the control value, in per cent.
